Reference: PubChem BioAssay (Tox21)
“And” between values parts separate entries of the source, which are not always exact repeats. Equal values may be shown once. Inconclusive results are not listed. A call without a number means that no potency is given here. Some structures have more than one record in an assay (separate samples or runs), and their calls can disagree. The source made the active and inactive calls. The call rests on the fitted dose curve.

Experiment: qHTS assay to identify small molecule antagonists of the sonic hedgehog signaling (Shh) pathway (AID 1259369); further: nearly all actives have a fitted effect of over 45% in size
Conditions: NIH/3T3 Gli1-Luc reporter, Shh antagonist, luminescence 24 h; series mostly up to 92.4 µM
From the text: U.S. Tox21 Program National Center for Advancing Translational Sciences [NCATS] NIH Chemical Genomics Center [NCGC] U.S. Environmental Protection Agency [EPA] National Institutes of Environmental Health Sciences [NIEHS] National Toxicology Program [NTP] U.S. Food and Drug Administration [FDA] Tox21 Assay Overview: The sonic hedgehog (Shh) pathway is essential for normal embryonic development. Dysregulation of the Shh pathway can cause severe developmental defects in organs. Therefore chemicals that interfere with the pathway are potential developmental toxicants. A cell line designated 3T3Gli1-Luc (DMB/OARSA/CFSAN/FDA, Laurel, MD), a NIH/3T3 derived clone containing stably integrated Gli1-Luc reporter is used to detect chemical interference of the Shh pathway, by changes in the expression of the firefly Luc gene under the control of the Gli1 transcriptional response element. This cell line was used to screen Tox21 libraries for identifying and prioritizing the potential developmental toxicants that interfere Shh pathway. Conditioned medium-stimulated mode was used to screen for chemicals inhibiting Shh signaling.
Tox21 Assay Protocol Summary: 3T3 Gli1-Luc cells were dispensed at 2,000 per well in 5uL of culture medium into white solid bottom 1536-well plates (Greiner Bio-One, Monroe, NC) using a Multidrop Combi (Thermo Scientific, Waltham, MA) dispenser. The assay plates were incubated at 37 C and 5% CO2 for 4hr, and then 23nL of compounds dissolved in DMSO and positive control were transferred using a Pintool station (Wako, San Diego, CA). The compound transfer was followed by the addition of 1ul conditioned medium or assay buffer using two separate tips of Flying Reagent Dispenser (FRD, Aurora Discovery, San Diego, CA). The assay plates were incubated at 37C and 5% CO2 for 24hr. For luciferase read, 4uL of Amplite Luciferase reporter gene assay reagent (AAT Bioquest, Inc. Sunnyvale, CA) was added to each well of the assay plates using FRD and incubated at room temperature for 30min. The luminescence signal was measured using a ViewLux plate reader (Perkin Elmer, Shelton, CT).
Potency means the concentration at half of the fitted maximal effect.

Row | SMILES | Potency | activity change, negative = inhibition
1 | C=CC(=O)OCC(C)O (stereo not given) | inactive | –
2 | N#Cc1cc(I)c(O)c(I)c1 | 24.3 µM (active) | –
3 | c1ccoc1 | inactive | –
4 | O=[N+]([O-])c1ccccc1CCl | inactive | –
5 | O=Cc1ccc2c(c1)OCO2 | inactive | –
6 | [CH3][Sn]([CH3])([Cl])[Cl] | 2.43 µM (active) | –
7 | ClCc1ccccc1 | inactive | –
8 | CCOP(=O)(OCC)SCCSCC | inactive | –
9 | COc1c(C(C)(C)C)cc([N+](=O)[O-])c(C)c1[N+](=O)[O-] | inactive | –
10 | C=CCCl | inactive | –
11 | c1cc2ccc3cccc4ccc(c1)c2c34 | inactive | –
12 | COP(=S)(OC)Oc1ccc([N+](=O)[O-])cc1Cl | inactive | –
13 | ClCc1cccc(Cl)c1 | inactive | –
14 | CCn1cc[n+](C)c1 | inactive and 19.3 µM (active) and 38.8 µM (active) | –
15 | COC(=O)C(Cl)C(=O)OC | inactive | –
16 | CCOc1ccc(C(C)(C)COCc2cccc(Oc3ccccc3)c2)cc1 | inactive | –
17 | Cc1cc(=O)[nH]o1 | inactive | –
18 | O=[Se]=O | inactive | –
19 | CCOP(=S)(OCC)Oc1nc(Cl)c(Cl)cc1Cl | inactive | –
20 | NS(=O)(=O)C(F)(F)C(F)(F)C(F)(F)C(F)(F)C(F)(F)C(F)(F)C(F)(F)C(F)(F)F | inactive | –

Row | SMILES | Potency | activity change, negative = inhibition
21 | Brc1ccc(Oc2ccccc2)cc1 | 31.4 µM (active) and inactive | –
22 | Cc1ccc(-c2c(Cl)nc(C#N)n2S(=O)(=O)N(C)C)cc1 | 7.69 µM (active) | –
23 | O=[N+]([O-])C(Br)(CO)CO | 34.4 µM (active) | –
24 | CCCN(CCCl)c1c([N+](=O)[O-])cc(C(F)(F)F)cc1[N+](=O)[O-] | inactive | –
25 | CCOP(=O)(OCC)Oc1ccc([N+](=O)[O-])cc1 | inactive | –
26 | Cc1ccccc1C(=O)Nc1cccc(OC(C)C)c1 | 17.2 µM (active) | –
27 | CCBr | inactive | –
28 | C=CCN1CC[C@]23c4c5ccc(O)c4O[C@H]2C(=O)CC[C@@]3(O)[C@H]1C5 | inactive | –
29 | Clc1cc(C(Cl)(Cl)Cl)cnc1Cl | inactive | –
30 | O=S1OC[C@@H]2[C@H](CO1)[C@]1(Cl)C(Cl)=C(Cl)[C@@]2(Cl)C1(Cl)Cl (stereo not given in full) | inactive | –
31 | CC(=O)C(C)(C)C | inactive | –
32 | COC(=O)C(Br)CBr (stereo not given) | inactive | –
33 | CO[C@@H]1[C@H](OC(=O)NC(=O)CCl)CC[C@]2(CO2)[C@H]1[C@@]1(C)O[C@@H]1CC=C(C)C | – | -6.49% [at 19 µM] (inactive)
34 | Cn1sc(Cl)cc1=O | inactive | –
35 | C[C@@H]1CC[C@H]2[C@@H](C)C(=O)O[C@@H]3O[C@@]4(C)CC[C@@H]1[C@]32OO4 | inactive | –
36 | O=Cc1ccc(Cl)cc1Cl | inactive | –
37 | CCCCC(CC)COP(=O)(Oc1ccccc1)Oc1ccccc1 (stereo not given) | inactive | –
38 | COP(=O)(OC)O/C(=C/Cl)c1cc(Cl)c(Cl)cc1Cl | 57.5 µM (active) | –
39 | IC(I)=C(I)I | 2.73 µM (active) | –
40 | NC(=O)CI | inactive | –
